# Inconclusive results are not listed. Entries that show only a call come without a potency. Calls of active or inactive are those of the source. Calls come from the whole dose curve; as a rule, active = well fitted cell-killing curve with a large enough effect in the repeat runs; inconclusive = weak or mixed curves, or effect the other way; inactive = no such curve, though single readings can be large or run the other way.
# Assay: qHTS assay to identify small molecule antagonists of the glucocorticoid receptor (GR) signaling pathway - cell viability counter screen (AID 720693); note: nearly all actives have a fitted effect of over 55% in size
# Conditions: GR-bla HeLa viability, CellTiter-Glo luminescence, 18 h, with 5 nM dexamethasone present; series mostly up to 58.5 µM
row,SMILES,outcome
1,COC(=O)[C@H]1[C@H]2C[C@@H]3c4[nH]c5cc(OC)ccc5c4CCN3C[C@H]2C[C@@H](OC(=O)COc2ccc(OC)cc2)[C@@H]1OC,inactive
2,Nc1ccc2cc(S(=O)(=O)O)ccc2c1,inactive
3,C=CCSCC1Nc2cc(Cl)c(S(N)(=O)=O)cc2S(=O)(=O)N1 (centres undefined),inactive
4,O=C1C(CCS(=O)c2ccccc2)C(=O)N(c2ccccc2)N1c1ccccc1 (centres undefined),inactive
5,CC(C)=CC(=O)O,inactive
6,CCN(CC)C(=O)c1ccc(O)c(OC)c1,inactive
7,NCCNC(=O)c1ccc(Cl)cn1,inactive
8,Cc1cc(C)cc(OCC2CNC(=O)O2)c1 (centres undefined),inactive
9,C1COCCO1,inactive
10,O=C1OC(=O)c2cc([N+](=O)[O-])ccc21,inactive
11,C=C(C)C1CC=C(C)C(O)C1 (centres undefined),inactive
12,C[C@H]1O[C@@H](n2cc(F)c(=O)[nH]c2=O)[C@H](O)[C@@H]1O,inactive
13,C#CC(C)(O)CC(C)C (centres undefined),inactive
14,CC(=O)NC(Cc1ccccc1)C(=O)O (centres undefined),inactive
15,CN(C)N=Nc1ccccc1,inactive
16,NCCN1CCNC1=O,inactive
17,CCCOCC(C)OCC(C)O (centres undefined),inactive
18,NS(=O)(=O)c1cc2c(cc1Cl)NC(CSCc1ccccc1)=NS2(=O)=O,inactive

row,SMILES,outcome
1,CCCCCCCCCCCCCCC,inactive
2,CC(C)(C)N(CCO)CCO,inactive
3,N#CCN(CC#N)CCN(CC#N)CC#N,inactive
4,NC(=O)Nc1nc2ccccc2[nH]1,inactive
5,CCCCOCC(C)OCC(C)O (centres undefined),inactive
6,CSc1ccc(C=O)cc1,inactive
7,CCCOc1ccccc1-c1nc2n[nH]nc2c(=O)[nH]1,inactive
8,OC[C@H]1O[C@@H]2O[C@H]3[C@H](O)[C@@H](O)[C@@H](O[C@H]4[C@H](O)[C@@H](O)[C@@H](O[C@H]5[C@H](O)[C@@H](O)[C@@H](O[C@H]6[C@H](O)[C@@H](O)[C@@H](O[C@H]7[C@H](O)[C@@H](O)[C@@H](O[C@H]8[C@H](O)[C@@H](O)[C@@H](O[C@H]9[C@H](O)[C@@H](O)[C@@H](O[C@H]1[C@H](O)[C@H]2O)O[C@@H]9CO)O[C@@H]8CO)O[C@@H]7CO)O[C@@H]6CO)O[C@@H]5CO)O[C@@H]4CO)O[C@@H]3CO,inactive
9,CC(C)(C)C(=O)/C=C/c1ccc(Cl)cc1,inactive
10,CCN1CCN(c2cc3c(cc2F)c(=O)c(C(=O)O)cn3C2CC2)CC1,inactive
11,Cc1ccccc1C(=O)O,inactive
12,COC[C@H](c1ccc(C(F)(F)F)cc1)N1CCN(C2(C)CCN(C(=O)c3c(C)ncnc3C)CC2)C[C@H]1C,inactive
13,Fc1ccccc1-c1ccccc1,inactive
14,NC(=O)c1c(Cl)cccc1Cl,inactive
15,CC1=CC(C)C(C=O)C(C)C1 (centres undefined),inactive
16,C(=C(c1ccccc1)c1ccccc1)c1ccccc1,inactive
17,CC/C=C\CCCCO,inactive

# Assay: qHTS assay for identifying genotoxic compounds that show differential cytotoxicity against isogenic chicken DT40 cell lines with known DNA damage response pathways - wild type cell line (AID 743012); note: nearly all actives have a fitted effect of over 60% in size; note: potency is the fitted concentration of half-maximal effect
# Conditions: DT40 wild type chicken cells viability, CellTiter-Glo, 40 h; series mostly up to 68.4 µM
# Outline: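 Cytotoxicity in repair-proficient parental chicken DT40 cells serves as the comparator for Rad54/Ku70- and Rev3-deficient lines. Cells were exposed to compounds for 40 h at 37 C/5% CO2, and ATP-based luminescence (CellTiter-Glo) measured viability.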
row,SMILES,Potency
1,COC(=O)[C@H]1[C@H]2C[C@@H]3c4[nH]c5cc(OC)ccc5c4CCN3C[C@H]2C[C@@H](OC(=O)COc2ccc(OC)cc2)[C@@H]1OC,21.1 µM (active)
2,Nc1ccc2cc(S(=O)(=O)O)ccc2c1,inactive
3,C=CCSCC1Nc2cc(Cl)c(S(N)(=O)=O)cc2S(=O)(=O)N1 (centres undefined),inactive
4,O=C1C(CCS(=O)c2ccccc2)C(=O)N(c2ccccc2)N1c1ccccc1 (centres undefined),inactive
5,CC(C)=CC(=O)O,inactive
6,CCN(CC)C(=O)c1ccc(O)c(OC)c1,inactive
7,NCCNC(=O)c1ccc(Cl)cn1,inactive
8,Cc1cc(C)cc(OCC2CNC(=O)O2)c1 (centres undefined),inactive
9,O=C1OC(=O)c2cc([N+](=O)[O-])ccc21,inactive
10,C=C(C)C1CC=C(C)C(O)C1 (centres undefined),inactive
11,C[C@H]1O[C@@H](n2cc(F)c(=O)[nH]c2=O)[C@H](O)[C@@H]1O,21.1 µM (active)
12,C#CC(C)(O)CC(C)C (centres undefined),inactive
13,CC(=O)NC(Cc1ccccc1)C(=O)O (centres undefined),inactive
14,CN(C)N=Nc1ccccc1,inactive
15,NCCN1CCNC1=O,inactive
16,CCCOCC(C)OCC(C)O (centres undefined),inactive
17,NS(=O)(=O)c1cc2c(cc1Cl)NC(CSCc1ccccc1)=NS2(=O)=O,inactive

row,SMILES,Potency
1,CCCCCCCCCCCCCCC,inactive
2,CC(C)(C)N(CCO)CCO,inactive
3,N#CCN(CC#N)CCN(CC#N)CC#N,inactive
4,NC(=O)Nc1nc2ccccc2[nH]1,inactive
5,CCCCOCC(C)OCC(C)O (centres undefined),inactive
6,CSc1ccc(C=O)cc1,inactive
7,CCCOc1ccccc1-c1nc2n[nH]nc2c(=O)[nH]1,inactive
8,OC[C@H]1O[C@@H]2O[C@H]3[C@H](O)[C@@H](O)[C@@H](O[C@H]4[C@H](O)[C@@H](O)[C@@H](O[C@H]5[C@H](O)[C@@H](O)[C@@H](O[C@H]6[C@H](O)[C@@H](O)[C@@H](O[C@H]7[C@H](O)[C@@H](O)[C@@H](O[C@H]8[C@H](O)[C@@H](O)[C@@H](O[C@H]9[C@H](O)[C@@H](O)[C@@H](O[C@H]1[C@H](O)[C@H]2O)O[C@@H]9CO)O[C@@H]8CO)O[C@@H]7CO)O[C@@H]6CO)O[C@@H]5CO)O[C@@H]4CO)O[C@@H]3CO,inactive
9,CC(C)(C)C(=O)/C=C/c1ccc(Cl)cc1,inactive
10,CCN1CCN(c2cc3c(cc2F)c(=O)c(C(=O)O)cn3C2CC2)CC1,inactive
11,Cc1ccccc1C(=O)O,inactive
12,COC[C@H](c1ccc(C(F)(F)F)cc1)N1CCN(C2(C)CCN(C(=O)c3c(C)ncnc3C)CC2)C[C@H]1C,29.8 µM (active)
13,Fc1ccccc1-c1ccccc1,inactive
14,NC(=O)c1c(Cl)cccc1Cl,inactive
15,CC1=CC(C)C(C=O)C(C)C1 (centres undefined),inactive
16,C(=C(c1ccccc1)c1ccccc1)c1ccccc1,inactive
17,CC/C=C\CCCCO,inactive

# Source: PubChem BioAssay (Tox21)
